This note sets out measurements from PubChem BioAssay (Tox21).

A number with no mark means an inactive call. Inconclusive results are not listed. Activity calls are given as the source filed them. Unless noted, calls follow the shape of the dose curve; as a rule, active = well fitted curve in the direction sought with a large enough effect in the repeat runs; inconclusive = weak or mixed curves; inactive = no such curve, though single readings can be large; an effect the other way counts as inactive or inconclusive.

Assay [1] is described as follows: qHTS assay to identify small molecule antagonists of the estrogen related receptor (ERR) signaling pathway from Tox21 library - cell viability counter screen (AID 1224834). Also: nearly all actives have a fitted effect of over 30% in size. The method in brief: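 After 17.5 h of compound exposure at 37 C, ERR cells are incubated with CellTiter-Fluor for 30 min and fluorescence intensity serves as the viability measure.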
A general note: qHTS replaces the single test concentration by a dilution series.

Assay [2] in a line: qHTS assay to identify small molecule agonists of the constitutive androstane receptor (CAR) signaling pathway - cell viability counter screen (AID 1224836). Also: nearly all actives have a fitted effect of over 45% in size. Summed up: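 Viability read-out: CellTiter-Fluor fluorescence after 23 h compound exposure at 37 C/5% CO2 in double-stable HepG2-CYP2B6-hCAR cells, with PK11195 present at 0.75 uM final; compounds tested in 15-point titration.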

The nature of assay [3]: qHTS assay to identify small molecule antagonists of the constitutive androstane receptor (CAR) signaling pathway - cell viability counter screen (AID 1224837). Also: nearly all actives have a fitted effect of over 45% in size. Summed up: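 Counter screen run in HepG2-CYP2B6-hCAR cells: 4 hr settle, compound titration (15 concentrations) with 50 nM CITCO, 23 hr at 37 C/5% CO2, CellTiter-Fluor fluorescence.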
Assay [4] can be described thus: qHTS assay to identify small molecule antagonists of the estrogen related receptor signaling pathway with the pleiotropic PPARgamma coactivator (PGC) from Tox21 10K library - cell viability counter screen (AID 1224840; active = well fitted cell-killing curve with a large enough effect in the repeat runs, not every such curve was filed as active; also: nearly all actives have a fitted effect of over 40% in size). The method in brief: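 Following seeding of 2,000 PGC/ERR cells/well and 6 hours' incubation, test compounds were delivered in DMSO. The plates then sat 17.5 hours at 37 C before a fluorogenic live-cell protease reagent (CellTiter-Fluor) was read after 30 min.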

A short description of assay [5]: qHTS assay to identify small molecule antagonists of the estrogen related receptor signaling pathway with the pleiotropic PPARgamma coactivator (PGC) from Tox21 10K library (AID 1224841; call rule not given here; also: actives are mostly falling curves and most rising ones were filed inactive; nearly all actives have a fitted effect of over 50% in size). Summed up: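 qHTS antagonist format: PGC/ERR cells, 2k/well, compound in DMSO by pin transfer after 6 h attachment, 18 h treatment at 37 C, One-Glo luminescence read at 30 min.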

Assay [6] is described as follows: qHTS assay to identify small molecule agonists of the estrogen related receptor signaling pathway with the pleiotropic PPARgamma coactivator (PGC) from Tox21 10K library (AID 1224842). Also: nearly all actives have a fitted effect of over 15% in size. The method in brief:
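PGC/ERR reporter cell line, 2,000 cells per well, incubated 6 h at 37 C before 23 nL compound in DMSO was added. After 18 h at 37 C, One-Glo luminescence read following 30 min at room temperature.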

Assay [7] concerns the target Thyrotropin receptor (Homo sapiens) (UniProt P16473). Put plainly: qHTS assay to identify small molecule agonists of the thyroid stimulating hormone receptor (TSHR) signaling pathway (AID 1224843; calls by dose curve; also: nearly all actives have a fitted effect of over 45% in size). Summed up:
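Steps: seed 800 TSHR-HEK293 cells per well; add test compound and hold 30 min at ambient temperature; dispense cAMP-d2 then anti-cAMP cryptate; incubate 1 h at ambient; measure fluorescence intensity.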

Assay [8] can be described thus: qHTS assay to identify small molecule agonists of the hypoxia (HIF-1) signaling pathway - cell viability counter screen (AID 1224844; calls by dose curve; also: nearly all actives have a fitted effect of over 50% in size). The method in brief: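 Cells (HRE-bla ME-180, 2,000 per well) sat 5 hrs at 37C, got compound for 17 hrs, were read for CCF4-AM FRET, and were finally lysed with CellTiter-Glo for a 30 min room-temperature luminescence read.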
Assay [9] is described as follows: qHTS assay to identify small molecule agonists of H2AX (AID 1224845; active = well fitted activation curve with a large enough effect in the signal ratio in the repeat runs, not every such curve was filed as active; the % refers to the signal ratio). The method in brief:
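Wild-type CHO-K1 cells, plated overnight, exposed 3hr at 37C to 15 concentrations (0.76% DMSO final). Lysed, then HTRF anti-pH2AX (S139) cryptate and anti-H2AX-d2 antibodies, 24 hr room temperature; 665/620 nm emission read.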

Assay [10] is described as follows: qHTS assay to identify small molecule agonists of H2AX - cell viability counter screen (AID 1224847; calls by dose curve; also: top concentration of the series differs between compounds; nearly all actives have a fitted effect of over 30% in size). The method in brief: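 CHO-K1 wt, 1000 cells/well, o/n 37C; cpds 15 conc, 3 h 37C, 0.76% DMSO; CellTiter-Glo, 30 min RT, luminescence.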
The nature of assay [11]: qHTS assay to identify small molecule antagonists of the estrogen related receptor (ERR) signaling pathway from Tox21 library (AID 1224848). Also: nearly all actives have a fitted effect of over 50% in size. Summed up:
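Luminescent reporter read-out (ONE-Glo) from NTP's ERR cell line after 18 h treatment at 37 C with DMSO-dissolved Tox21 compounds; cells pre-plated 6 h beforehand at 2,000 per well.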

Assay [12] in a line: qHTS assay to identify small molecule agonists of the estrogen related receptor (ERR) signaling pathway from Tox21 library (AID 1224849; calls by dose curve; also: nearly all actives have a fitted effect of over 15% in size). The following applies: ERR reporter cell line, ONE-Glo luciferase, 18 h; at 92.4 µM (top of the series) unless noted. The method in brief: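 Screening used an NTP-provided ERR luciferase cell line. Compounds in DMSO were added 6 h after seeding and left 18 h at 37 C before a 30 min ONE-Glo step and luminescence reading.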

Assay [13] is described as follows: qHTS RealTime-Glo MT Cell Viability Assay in HepG2 cells - 24 hour (AID 1224867). Also: nearly all actives have a fitted effect of over 50% in size. Summed up:
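Viability was tracked continuously by NanoLuc luminescence from prosubstrate reduced by living HepG2 cells, at successive time points over 40 h of compound exposure. Cells with reagent were preincubated 5 h at 37 °C before compound addition.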

The nature of assay [14]: qHTS RealTime-Glo MT Cell Viability Assay in HEK293 cells - 32 hour (AID 1224868). Summed up:
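Viability tracked continuously by luminescence as live cells reduce a prosubstrate for NanoLuc; HEK293 cells preincubated 5 h, compound-treated at 37 C, and read at 0, 8, 16, 24, 32 and 40 h.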

A short description of assay [15]: A CellTox Green Cytotoxicity Assay to monitor cytotoxicity in HEK293 cells - 0 hour (AID 1224869). Also: nearly all actives have a fitted effect of over 50% in size. Summed up:
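Fluorescence intensity, read at 0, 8, 16, 24, 32 and 40 h of compound treatment, reflected dye binding to DNA of dead HEK293 cells; compounds (23 nL, DMSO) were added 5 h after plating cells with reagent.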

Assay [16] concerns the target Nuclear receptor subfamily 1 group I member 3 (Homo sapiens) (UniProt Q14994). As to the kind of experiment: qHTS assay to identify small molecule antagonists of the constitutive androstane receptor (CAR) signaling pathway (AID 1224838).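 Also: HepG2 cells stably expressing hCAR with CYP2B6 luciferase reporter stimulated by CITCO; nearly all actives have a fitted effect of over 40% in size.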 Summed up: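 Cell line: HepG2 double-stable for hCAR and CYP2B6-2.2kb reporter. Agonist: CITCO, 50 nM final. Compounds: 15 concentrations, 24 h, 37 C. Detection: ONE-Glo luminescence.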

Assay [17] has the same target. Put plainly: qHTS assay to identify small molecule agonists of the constitutive androstane receptor (CAR) signaling pathway (AID 1224839). Also: nearly all actives have a fitted effect of over 15% in size. Also: potency is read from the fitted curve at half-maximal effect.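 As to activation: HepG2 cells stably carrying human CAR and a CYP2B6 luciferase reporter.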 Summed up: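 Luminescence read-out (ONE-Glo, 30 min, room temperature) from double-stable HepG2-CYP2B6-hCAR cells exposed 24 h to 15-point compound series in presence of 0.75 uM PK11195 final.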
A short description of assay [18]: qHTS assay to identify small molecule agonists of the hypoxia (HIF-1) signaling pathway (AID 1224846; active = well fitted activation curve with a large enough effect in the signal ratio in the repeat runs, not every such curve was filed as active; the % refers to the signal ratio). The method in brief: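 A low-serum medium (0.5% dialyzed FBS) holding 2,000 HRE-bla ME-180 cells per well is preincubated for 5 hrs, dosed with compounds by pintool, and kept a further 17 hrs at 37C, 5% CO2 before CCF4-AM FRET detection of beta-lactamase.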
Assay [19] has as its target Luciferin 4-monooxygenase (Photinus pyralis) (UniProt P08659). Put plainly: qHTS assay to identify small molecule inhibitors of firefly luciferase (AID 1224835). Also: nearly all actives have a fitted effect of over 25% in size. Summed up: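 Biochemical qHTS: compounds run as interplate titrations against purified firefly enzyme, with D-luciferin and ATP each at its KM concentration. Light output recorded by CCD imaging.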
% is scaled to controls: 0 for no effect and ±100 for the full control effect.

Thyrotropin receptor (Homo sapiens), sequence (P16473 whole entry, looked up): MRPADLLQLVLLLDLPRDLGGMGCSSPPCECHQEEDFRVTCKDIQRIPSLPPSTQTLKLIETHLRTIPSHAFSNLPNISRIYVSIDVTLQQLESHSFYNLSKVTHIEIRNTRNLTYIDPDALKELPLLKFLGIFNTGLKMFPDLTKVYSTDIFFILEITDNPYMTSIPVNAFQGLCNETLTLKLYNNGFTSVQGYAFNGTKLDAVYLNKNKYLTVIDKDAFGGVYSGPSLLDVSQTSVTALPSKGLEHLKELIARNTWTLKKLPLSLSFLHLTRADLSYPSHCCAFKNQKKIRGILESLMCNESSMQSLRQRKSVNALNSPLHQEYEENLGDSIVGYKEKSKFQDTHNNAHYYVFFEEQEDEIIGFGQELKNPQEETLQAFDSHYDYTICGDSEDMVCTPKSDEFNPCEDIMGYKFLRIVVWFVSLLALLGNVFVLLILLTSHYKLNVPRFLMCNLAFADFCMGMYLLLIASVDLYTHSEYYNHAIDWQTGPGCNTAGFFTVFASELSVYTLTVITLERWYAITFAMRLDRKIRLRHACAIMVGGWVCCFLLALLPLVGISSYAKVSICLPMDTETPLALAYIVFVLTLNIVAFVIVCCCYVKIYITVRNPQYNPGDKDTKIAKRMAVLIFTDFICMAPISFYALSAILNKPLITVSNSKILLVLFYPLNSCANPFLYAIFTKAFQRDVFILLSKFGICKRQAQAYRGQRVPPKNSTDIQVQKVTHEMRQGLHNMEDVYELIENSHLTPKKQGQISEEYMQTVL
Nuclear receptor subfamily 1 group I member 3 (Homo sapiens), sequence (Q14994 whole entry, looked up): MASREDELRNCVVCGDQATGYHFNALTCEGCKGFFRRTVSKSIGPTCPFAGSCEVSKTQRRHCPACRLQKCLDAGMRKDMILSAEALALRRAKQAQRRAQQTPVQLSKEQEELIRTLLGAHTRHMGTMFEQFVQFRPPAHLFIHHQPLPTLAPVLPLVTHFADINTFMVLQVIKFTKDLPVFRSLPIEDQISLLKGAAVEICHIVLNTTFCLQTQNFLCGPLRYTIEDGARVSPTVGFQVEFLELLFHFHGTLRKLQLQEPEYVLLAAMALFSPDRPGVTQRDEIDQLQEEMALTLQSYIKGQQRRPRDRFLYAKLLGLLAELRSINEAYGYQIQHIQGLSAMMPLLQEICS
Luciferin 4-monooxygenase (Photinus pyralis), sequence (P08659 whole entry, looked up): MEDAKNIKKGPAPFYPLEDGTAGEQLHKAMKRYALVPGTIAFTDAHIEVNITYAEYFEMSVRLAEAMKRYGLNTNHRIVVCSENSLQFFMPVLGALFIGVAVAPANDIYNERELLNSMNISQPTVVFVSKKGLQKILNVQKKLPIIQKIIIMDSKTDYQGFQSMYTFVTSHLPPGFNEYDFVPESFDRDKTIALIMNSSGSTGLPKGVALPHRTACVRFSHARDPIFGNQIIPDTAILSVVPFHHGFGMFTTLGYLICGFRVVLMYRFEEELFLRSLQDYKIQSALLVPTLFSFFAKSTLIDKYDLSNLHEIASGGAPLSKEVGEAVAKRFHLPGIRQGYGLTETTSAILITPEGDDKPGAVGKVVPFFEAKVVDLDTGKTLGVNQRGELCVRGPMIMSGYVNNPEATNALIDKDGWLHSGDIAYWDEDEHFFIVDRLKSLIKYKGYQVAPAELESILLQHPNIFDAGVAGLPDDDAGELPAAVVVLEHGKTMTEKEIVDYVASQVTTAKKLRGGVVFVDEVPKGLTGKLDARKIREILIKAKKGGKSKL

In the case of `C=C1CC[C@@]2(O)[C@H]3Cc4ccc(O)c5c4[C@@]2(CCN3CC2CC2)[C@H]1O5`, the Potency result in [1], in [2], in assay [3], in assay [4], in assay [5] and in [6] was “inactive” each time. The Potency result in [7], in [8], in assay [10], in [11], in assay [13] and in [14] was “inactive” in each case. In addition, the compound was called inactive in assay [9] and in assay [15]. For the same compound, the activity change, positive = activation in [12] is 8.21% [at 42.5 µM].
Turning to `NCC1(CC(=O)O)CCCCC1`, the Potency entry in assay [1], in assay [2], in assay [3], in [4], in assay [7] and in assay [8] was “inactive” throughout. The Potency entry in [10], in assay [13] and in [14] was “inactive” in each case. Besides, the call in [9] and in assay [15] was inactive.
On to `O=C(O)C(Cl)Br` (stereo not given), for which the Potency entry in assay [1], in [2], in assay [3], in assay [16], in assay [17] and in assay [4] was “inactive” in each case. The Potency result in assay [7], in assay [8], in assay [10] and in assay [13] was “inactive” each time. In addition, the compound was called inactive in assay [9] and in [15].
Turning to `N#CN=C1SCCN1Cc1ccc(Cl)nc1`, the Potency entry in [1], in assay [2], in [3], in assay [4], in assay [5] and in assay [6] was “inactive” in each case. Also, the Potency result in [7], in assay [8], in [10], in [11], in [13] and in assay [14] was “inactive” in each case. Also, the outcome in [9] and in assay [15] was inactive. Besides, in [12], the activity change, positive = activation was 7.53%.
Take `Cn1c(N)nc2c3cccnc3ccc21`: the Potency result in assay [16], in assay [4], in assay [8], in [10] and in [13] was “inactive” in each case. Further, in [17], the Potency is 32.7 µM (active). Moreover, the call in assay [9], in assay [18] and in [15] was inactive.
For the compound `CCC1(c2ccccc2)C(=O)N(COC)C(=O)N(COC)C1=O`, the Potency entry in [1], in assay [2], in assay [3], in [16], in assay [4] and in assay [5] was “inactive” throughout. In addition, the Potency result in assay [6], in [7], in [8], in assay [10], in assay [11] and in assay [13] was “inactive” throughout. For the same compound, the compound was classed as inactive in [9], in assay [18] and in [15]. In addition, the activity change, positive = activation in assay [12] is 4.72% [at 42.5 µM].
Take `BrCc1ccc(Br)cc1`: the Potency entry in assay [19], in assay [2], in assay [3], in assay [16], in [17] and in assay [4] was “inactive” each time. In addition, the Potency result in assay [7], in [8], in assay [10], in assay [13] and in assay [14] was “inactive” each time. In addition, the result in assay [9] and in assay [15] was inactive.
`O=C(Cl)/C=C/C(=O)Cl`: the Potency entry in [1], in assay [2], in [3], in assay [4], in assay [6] and in assay [8] was “inactive” each time. For the same compound, the Potency entry in [10], in assay [11] and in [13] was “inactive” throughout. The compound was called inactive in [9] and in assay [15]. In addition, in assay [12], the activity change, positive = activation was -12%.
As to `CC(C)(O)C(Cl)(Cl)Cl`, the Potency result in assay [1], in assay [2], in assay [3], in assay [4], in assay [7] and in assay [8] was “inactive” in each case. Besides, the Potency result in [10], in assay [13] and in [14] was “inactive” in each case. Moreover, the outcome in assay [9], in [18] and in assay [15] was inactive.
